What all share (assay): qHTS profiling for inhibitors of Plasmodium falciparum proliferation (AID 504749); note: nearly all actives have a fitted effect of over 60% in size
Common to all, as to conditions: P. falciparum in erythrocytes, SYBR Green DNA, 72 h; series mostly up to 28.7 µM
Background: qHTS replaces the single test concentration by a dilution series.

The subject of one experiment is CP215. In outline:
(§1)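 SYBR Green fluorescence of parasite DNA, read after lysis and overnight dark incubation, measured growth over 72 h in erythrocyte culture at 0.3% parasitemia and 2.5% hematocrit. Data normalised to DMSO and 0.29 uM artemisinin, with plate-drift correction.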

The test system of another experiment is CP217. The essentials:
as §1

The next experiment relates to CP237. The essentials:
as §1

The next experiment has as its system CP238. In outline: as §1
A further experiment deals with CP247. The essentials:
as §1

The next experiment has as its system CP250. In outline:
as §1

The test system of a further experiment is CP252. In outline:
as §1

The test system of another experiment is CP256. In outline: as §1
The next experiment deals with CP260. The essentials:
as §1

The next experiment relates to CP262. In outline:
as §1

Results filed as inconclusive are left out. Active and inactive are the calls of the source. Calls come from the whole dose curve; as a rule, active = well fitted inhibition curve with a large enough effect; inconclusive = small, poorly fitted or top-dose-only effect; inactive = flat fitted curve, though single readings scatter.
Potency is the fitted concentration of half-maximal effect.

`Cc1c(C)c2c(c(C)c1O)CC[C@@](C)(CCC[C@H](C)CCC[C@H](C)CCCC(C)C)O2`: the Potency entry in the experiment on CP215, in the experiment with CP217, in the experiment on CP237, with CP238, in the experiment with CP247 and in the experiment with CP250 was “inactive” each time. The Potency entry with CP252, in the experiment with CP256, in the experiment with CP260 and with CP262 was “inactive” each time.

On to `CCN(CC)Cc1cc(Nc2ccnc3cc(Cl)ccc23)ccc1O`, for which the Potency is 128 nM (active) in the experiment on CP215; 112 nM (active) in the experiment on CP217; 35.5 nM (active) in the experiment with CP237; 89.1 nM (active) in the experiment on CP238; 100 nM (active) in the experiment on CP247; 17.8 nM (active) with CP250. For the same compound, the Potency was 100 nM (active) in the experiment on CP252, 89.1 nM (active) in the experiment on CP256, 20 nM (active) in the experiment on CP260 and 72.1 nM (active) in the experiment with CP262.

Take `CC[N+](C)(C)Cc1ccccc1Br`: the Potency result in the experiment on CP215, with CP217, in the experiment with CP237, in the experiment with CP238, in the experiment on CP247 and in the experiment on CP250 was “inactive” in each case. The Potency result with CP252, in the experiment on CP256, with CP260 and in the experiment with CP262 was “inactive” throughout.

As to `Nc1ncnc2c1ncn2[C@@H]1O[C@H](COP(=O)(O)OP(=O)(O)OP(=O)(O)O)[C@@H](O)[C@H]1O`, the Potency entry in the experiment on CP215, with CP217, in the experiment with CP237, in the experiment on CP238, with CP247 and in the experiment on CP250 was “inactive” each time. Also, the Potency entry in the experiment on CP252, in the experiment with CP256, in the experiment with CP260 and with CP262 was “inactive” in each case.

As for `CC1(C)S[C@@H]2[C@H](NC(=O)[C@@H](NC(=O)N3CCNC3=O)c3ccccc3)C(=O)N2[C@H]1C(=O)O`, the Potency entry with CP215, with CP217, with CP237, with CP238, in the experiment with CP247 and with CP250 was “inactive” each time. Further, the Potency result in the experiment with CP252, in the experiment with CP256, in the experiment with CP260 and with CP262 was “inactive” throughout.

`CC(NNC(=O)c1ccccc1)c1ccccc1` (centres undefined): the Potency entry with CP215, with CP217, in the experiment on CP237, in the experiment with CP238, in the experiment with CP247 and in the experiment on CP250 was “inactive” in each case. The Potency result in the experiment with CP252, in the experiment on CP256, with CP260 and in the experiment on CP262 was “inactive” throughout.

Take `COc1ccc2c3c1O[C@H]1C[C@@H](O)C=C[C@@]31CCN(C)C2`: the Potency result in the experiment with CP215, with CP217, with CP237, in the experiment on CP238, in the experiment with CP247 and with CP250 was “inactive” throughout. Moreover, the Potency result in the experiment with CP252, in the experiment on CP256, in the experiment on CP260 and in the experiment on CP262 was “inactive” in each case.

With `CCCCCCCCCCCC[n+]1ccc2ccccc2c1`, the Potency in the experiment with CP215 is 1070 nM (active); with CP217, 891 nM (active); with CP237, 631 nM (active); in the experiment with CP238, 631 nM (active); in the experiment on CP247 it was 891 nM (active); in the experiment on CP250, 1120 nM (active). Besides, the Potency with CP252 is 708 nM (active); in the experiment on CP256, 562 nM (active); with CP260 it was 631 nM (active); in the experiment on CP262 it was 379 nM (active).

As for `CCCCCCCC(=O)O`, the Potency result in the experiment with CP215, in the experiment on CP217, in the experiment with CP237, in the experiment with CP238, in the experiment with CP247 and in the experiment with CP250 was “inactive” throughout. Besides, the Potency entry in the experiment on CP252, in the experiment on CP256, in the experiment with CP260 and with CP262 was “inactive” throughout.

Take `COC(F)(F)C(Cl)Cl`: the Potency entry with CP215, in the experiment with CP217, with CP237, with CP238, with CP247 and with CP250 was “inactive” each time. Besides, the Potency result with CP252, in the experiment on CP256, with CP260 and with CP262 was “inactive” throughout.

`C[C@]12O[C@H](C[C@]1(O)CO)n1c3ccccc3c3c4c(c5c6ccccc6n2c5c31)CNC4=O`: the Potency in the experiment with CP215 is 426 nM (active); in the experiment on CP217, 316 nM (active); in the experiment with CP237, 224 nM (active); in the experiment on CP238, 282 nM (active); in the experiment on CP247, 224 nM (active); with CP250, 251 nM (active). The Potency is 316 nM (active) with CP252, 398 nM (active) with CP256, 224 nM (active) with CP260 and 426 nM (active) in the experiment on CP262.

For `COCC(=O)Nc1cc(Sc2ccccc2)ccc1N=C(NC(=O)OC)NC(=O)OC`, the Potency result in the experiment with CP215, in the experiment on CP217, in the experiment with CP237, in the experiment on CP238, with CP247 and in the experiment on CP250 was “inactive” in each case. For the same compound, the Potency result with CP252, in the experiment with CP256, in the experiment on CP260 and in the experiment on CP262 was “inactive” each time.

Regarding `CCCCCCCCCCCCCC[n+]1ccc(C)cc1`, the Potency was 4260 nM (active) in the experiment on CP215; 3980 nM (active) with CP217; 3550 nM (active) in the experiment on CP237; 4470 nM (active) in the experiment on CP238; 3980 nM (active) with CP247; 3980 nM (active) in the experiment with CP250. The Potency with CP252 is 4470 nM (active); with CP256, 5010 nM (active); in the experiment with CP260, 2510 nM (active). Also, the Potency result in the experiment on CP262 is “inactive”.

Consider `C=CCSSSCC=C`, for which the Potency entry in the experiment with CP215, with CP217, with CP237, in the experiment with CP238, in the experiment on CP247 and in the experiment with CP250 was “inactive” throughout. In addition, the Potency entry with CP252, with CP256, with CP260 and in the experiment on CP262 was “inactive” throughout.

Take `CCNC(=O)[C@@H]1CCCN1C(=O)[C@H](CCCN=C(N)N)NC(=O)[C@H](CC(C)C)NC(=O)[C@@H](Cc1c[nH]c2ccccc12)NC(=O)[C@H](Cc1ccc(O)cc1)NC(=O)[C@H](CO)NC(=O)[C@H](Cc1c[nH]c2ccccc12)NC(=O)[C@H](Cc1cnc[nH]1)NC(=O)[C@@H]1CCC(=O)N1`: the Potency with CP215 is 13500 nM (active); with CP217 it was 7080 nM (active); with CP237, 3550 nM (active); in the experiment with CP238 it was 7080 nM (active); in the experiment on CP247, 7080 nM (active); in the experiment with CP250, 8910 nM (active). In addition, the Potency in the experiment on CP252 was 11200 nM (active); in the experiment with CP256 it was 12600 nM (active); in the experiment on CP260, 3550 nM (active).

On to `CO[C@H](C(=O)[C@@H](O)[C@@H](C)O)C1Cc2cc3cc(O[C@H]4C[C@@H](O[C@H]5C[C@@H](O)[C@H](O)[C@@H](C)O5)[C@@H](O)[C@@H](C)O4)c(C)c(O)c3c(O)c2C(=O)[C@H]1O[C@H]1C[C@@H](O[C@H]2C[C@@H](O[C@H]3C[C@](C)(O)[C@H](O)[C@@H](C)O3)[C@H](O)[C@@H](C)O2)[C@H](O)[C@@H](C)O1` (some centres undefined), for which the Potency is 1690 nM (active) with CP215; 224 nM (active) with CP217; 112 nM (active) with CP237; 178 nM (active) with CP238; 355 nM (active) with CP247; 199 nM (active) in the experiment with CP250. The Potency with CP252 was 178 nM (active); in the experiment with CP256 it was 251 nM (active); in the experiment with CP260, 112 nM (active); in the experiment on CP262 it was 1690 nM (active).

With `CCCCCCC(O)C/C=C/CCCCCCCC(=O)O` (centres undefined), the Potency entry in the experiment on CP215, in the experiment on CP217, in the experiment with CP237, in the experiment on CP238, with CP247 and in the experiment on CP250 was “inactive” throughout. Also, the Potency entry in the experiment on CP252, in the experiment with CP256, in the experiment on CP260 and in the experiment on CP262 was “inactive” each time.
